Calls of active or inactive are those of the source. Calls follow the shape of the full dose curve.
Assay: qHTS drug screen for cell cycle checkpoint inhibitors in PARPi-resistant BRCA-mutant ovarian cancer cell lines. (AID 1963452)
Settings: PEO1/OlaR viability, CellTiter-Glo luminescence, 96 h, stronger effect = lower value
Method in brief: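 PEO1, PEO4 and PEO1/OlaR ovarian cancer cells, 600 per well, exposed 96 h at 37C to a dilution series. Viability read by CellTiter-Glo luminescence, normalized to DMSO and empty wells; activity summarized as Z-AUC.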

[1] = measured here: PEO1 parental Z-AUC

Compound | Z-AUC | Z-AUC [1] | Z-AUC (measured here: PEO4 Z-AUC)
Cc1noc2c1-c1ccccc1C(c1ccc(Cl)cc1)=N[C@H]2CC(N)=O | -0.193 (inactive) | -0.00939 | -0.463
C[C@@H]1O[C@@H](O[C@@H]2\C=C/C=C\C=C/C=C\C[C@H](C)OC(=O)/C=C\[C@H]3O[C@@H]3C[C@H](O)C[C@]3(O)C[C@@H](O)[C@@H](C(=O)O)[C@H](C2)O3)[C@H](O)[C@H](N)[C@@H]1O | 1.98 (inactive) | 1.57 | 1.97
O=C(/C=C/C=C/c1ccc2c(c1)OCO2)N1CCCCC1 | 1.54 (inactive) | 1.2 | 2.18
